# Laboratory results published in PubChem BioAssay (NCATS).
# “And” between values parts separate entries of the source, which are not always exact repeats. Equal values may be shown once. Inconclusive results are not listed. Entries that show only a call come without a potency. The source made the active and inactive calls. Unless noted, calls come from the whole dose curve; as a rule, active = well fitted curve in the direction sought with a large enough effect; inconclusive = small, poorly fitted or top-dose-only effect, or another doubt; inactive = no such curve, though single readings can be large; an effect the other way counts as inactive or inconclusive.
# Tests used:
# [1] = target: Arylsulfatase A (Homo sapiens) (UniProt P15289); assay: qHTS screen for enhancers of Arylsulfatase A (ASA1): LOPAC Validation Assay (AID 720538); note: potency is the fitted concentration of half-maximal effect
# How it was run: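 SV40-transformed fibroblasts from an MLD patient (ASA-I179S) were treated with compound for 48 h at 37 C. They were then lysed with 0.5 mM pNCS substrate (final) for 14 h at room temperature and stopped with NaOH; signal read by fluorescence (Ex 525/Em 598 nm), with increase denoting enhanced activity.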
# [2] = qHTS for compounds that reverse cellular toxicity of Amyloid beta (A-beta) peptide in yeast: LOPAC Validation Assay (AID 720559)
# How it was run: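 Yeast expressing toxic A-beta grown with pinned compounds at 30 C for 48 hr. Growth measured as absorbance at 600 nm; data normalized to DMSO and to an equimolar FeCl3/clioquinol mixture as positive control.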
# [3] = qHTS for Activators of Parkin Expression: LOPAC Validation Assay (NLuc Reporter) (AID 720572)
# How it was run: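 Neuronal cells with a Parkin promoter-driven FLuc/NLuc coincidence reporter were treated 24 h at 37 C in 7-point dose response (LOPAC). NLuc luminescence read after FLuc; signals normalized to DMSO and positive control (100%).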
# [4] = qHTS for Activators of Parkin Expression: LOPAC Validation Assay (FLuc Reporter) (AID 720573)
# How it was run: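 Neuronal cell line stably expressing FLuc/NLuc coincidence reporter under the Parkin promoter, 1,500 cells/well, dosed 24 h after seeding in 7-point series for 24 h at 37 C. FLuc luminescence read; normalized to DMSO and positive control (100%).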
# [5] = target: T1, Hexokinase-4 (Homo sapiens) + Glucokinase regulatory protein (Homo sapiens) (UniProt P35557+Q14397); assay: qHTS assay for inhibitors of recombinant human GCK-GKRP interaction: Diaphorase-coupled assay (AID 743205)
# How it was run: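 Compounds pre-incubated 20 min with substrate, then 10 nM GST-GCK with 10 nM FLAG-GKRP added. GCK activity coupled via G6PDH and diaphorase to resorufin (5 mM glucose, 0.4 mM ATP, 0.15 mM NADP+, pH 7.6), read kinetically over 30 minutes at Ex 525/Em 590 nm.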
# [6] = target: T1, Hexokinase-4 (Homo sapiens) + Glucokinase regulatory protein (Homo sapiens); assay: qHTS assay for inhibitors of recombinant human GCK-GKRP interaction: ADP-Glo assay (AID 743206)
# How it was run: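 GST-GCK and FLAG-GKRP (15 nM each in the dispensed mix, with 2 uM S6P) react with 0.4 mM ATP and 5 mM glucose (final) in Hepes pH 7.6 for 60 min at room temperature. ADP is measured by ADP-Glo luminescence.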
# [7] = target: T1, Hexokinase-4 (Homo sapiens) + Glucokinase regulatory protein (Homo sapiens); assay: qHTS assay for inhibitors of recombinant human GCK-GKRP interaction: HTRF assay (AID 743207)
# How it was run: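 HTRF binding of 5 nM GST-GCK and 5 nM FLAG-GKRP with 2 uM S6P in pH 7.1 Hepes buffer (MgCl2, KCl, DTT, Tween 20, BSA). Anti-FLAG XL665 and anti-GST donor added, 60 min at room temperature; 665/615 nm read, normalized to with- and without-GCK controls.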
# [8] = qHTS Assay for Identifying Gametocytocidal Compounds (AID 743244); note: potency is the fitted concentration of half-maximal effect;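 for max response: actives lower the fluorescent signal which means gametocytes are killed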; settings: P. falciparum 3D7 stage III-V gametocytes, alamarBlue, 72 h; max response: stronger effect = lower value
# How it was run: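 3D7 gametocytes, stages III–V, 20,000/well; cpd 72 h, 37 °C/5% CO2; + alamarBlue 24 h; fluor. Ex 525/Em 598.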
# [9] = qHTS profiling of the MIPE4 collection as inhibitors of Plasmodium falciparum (3D7) proliferation (AID 743344; call rule not given here); settings: P. falciparum 3D7 in erythrocytes, SYBR Green DNA fluorescence, 72 h; at 28.5 µM (top of the series) unless noted
# How it was run: (§1)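 Erythrocytes infected with P. falciparum (0.3% parasitemia, 2.5% hematocrit) incubated with compounds 72 h at 37 C, 5% CO2. Lysis with saponin/Triton buffer containing SYBR Green I, overnight at room temperature in the dark; DNA fluorescence (485/535 nm) normalised to 0.29 uM artemisinin and DMSO.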
# [10] = qHTS profiling of the MIPE4 collection as inhibitors of Plasmodium falciparum (DD2) proliferation (AID 743345; call rule not given here); settings: P. falciparum Dd2 in erythrocytes, SYBR Green DNA, 72 h; at 28.5 µM (top of the series) unless noted
# How it was run: as §1
# [11] = qHTS profiling of the MIPE4 collection as inhibitors of Plasmodium falciparum (DD2) proliferation (Rep 2) (AID 743346; call rule not given here); settings: P. falciparum Dd2 in erythrocytes, SYBR Green DNA, 72 h; at 28.5 µM (top of the series) unless noted
# How it was run: as §1
# [12] = qHTS profiling of the MIPE4 collection as inhibitors of Plasmodium falciparum (HB3) proliferation (AID 743347; call rule not given here); settings: P. falciparum HB3 in erythrocytes, SYBR Green DNA, 72 h; at 28.5 µM (top of the series) unless noted
# How it was run: as §1
# [13] = qHTS assay for small molecule agonists of the antioxidant response element (ARE) signaling pathway measured by Nrf2-dependant transcriptional activity (AID 720636; active = well fitted curve in the direction sought with a large enough effect in the repeat runs; an effect the other way counts as inactive or inconclusive)
# How it was run: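 Quantitative HTS format in HepG2 cells stably expressing an ARE-luciferase reporter; 16 hr compound treatment at 37 C, luciferase signal detected with ONE-Glo.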
# [14] = qHTS assay for small molecule agonists of the antioxidant response element (ARE) signaling pathway measured by Nrf2-dependant transcriptional activity - cell viability counter screen (AID 720653; active = well fitted curve in the direction sought with a large enough effect in the repeat runs; an effect the other way counts as inactive or inconclusive); settings: ARE-bla HepG2 viability, CellTiter-Glo ATP luminescence, 16 h; max response: stronger effect = lower value
# How it was run: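 ARE-bla HepG2 cells treated with compounds for 16 h at 37C; this counter screen measures viability as intracellular ATP by CellTiter-Glo luminescence after 30 min at room temperature.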
# [15] = qHTS assay for cell viability of HEK293 cells (AID 743288); settings: ATP luminescence (CellTiter-Glo), 18 h; max response: stronger effect = lower value; note: nearly all actives have a fitted effect of over 50% in size; note: potency is the fitted concentration of half-maximal effect
# How it was run: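 Parental HEK293 cells, 2,000 per well, preincubated at least 5 h at 37 C, then exposed to compounds in DMSO for 18 h at 37 C. Viability by CellTiter-Glo ATP luminescence after 30 min at room temperature.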
# [16] = qHTS assay for cell viability of the p53RE-bla HCT-116 cell line (AID 743292); note: nearly all actives have a fitted effect of over 55% in size
# How it was run: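 Viability of compound-treated p53RE-bla HCT-116 cells is taken from ATP-dependent luciferase luminescence. Treatment lasts 16 h at 37 C after a 5 h settling period; detection follows 30 min at room temperature.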
# [17] = qHTS profiling for inhibitors of Plasmodium falciparum (3D7) proliferation (AID 743322);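 note: infected erythrocytes exposed to compound for 72 h before lysis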; settings: P. falciparum 3D7 proliferation; at 28.7 µM (top of the series)
# How it was run: as §1
# [18] = qHTS profiling for inhibitors of Plasmodium falciparum (DD2) proliferation (AID 743323; call rule not given here); settings: lower = more inhibition; at 28.7 µM (top of the series)
# How it was run: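 P. falciparum Dd2-infected erythrocytes (0.3% parasitemia, 2.5% hematocrit) exposed 72 h at 37 C, 5% CO2. Lysis with SYBR Green, overnight at room temperature, fluorescence 485/535 nm; normalized to 0.29 uM artemisinin and DMSO.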
# [19] = qHTS profiling for inhibitors of Plasmodium falciparum (HB3) proliferation (AID 743324); settings: Plasmodium falciparum HB3 blood-stage proliferation; at 28.7 µM (top of the series)
# How it was run: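 P. falciparum HB3 grown in erythrocytes (0.3% parasitemia, 2.5% hematocrit final) with compound for 72 h at 37 C, 5% CO2. Parasite DNA detected by SYBR Green after saponin/triton lysis overnight; normalized to 0.29 uM artemisinin and DMSO.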
# Chain of Arylsulfatase A (Homo sapiens) (P15289 whole entry, looked up): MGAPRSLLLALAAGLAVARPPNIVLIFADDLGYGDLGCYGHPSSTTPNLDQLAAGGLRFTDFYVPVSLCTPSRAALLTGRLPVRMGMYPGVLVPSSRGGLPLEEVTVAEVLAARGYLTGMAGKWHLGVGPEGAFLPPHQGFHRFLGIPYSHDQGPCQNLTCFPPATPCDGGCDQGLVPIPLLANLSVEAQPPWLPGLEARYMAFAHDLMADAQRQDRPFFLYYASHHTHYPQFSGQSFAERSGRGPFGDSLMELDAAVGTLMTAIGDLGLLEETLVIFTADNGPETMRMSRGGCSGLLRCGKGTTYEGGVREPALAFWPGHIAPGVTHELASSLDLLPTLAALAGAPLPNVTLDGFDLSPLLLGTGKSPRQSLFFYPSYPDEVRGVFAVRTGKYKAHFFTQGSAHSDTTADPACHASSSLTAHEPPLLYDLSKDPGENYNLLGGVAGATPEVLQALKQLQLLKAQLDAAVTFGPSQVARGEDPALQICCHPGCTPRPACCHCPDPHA
# T1 sequence (P35557 whole entry, looked up): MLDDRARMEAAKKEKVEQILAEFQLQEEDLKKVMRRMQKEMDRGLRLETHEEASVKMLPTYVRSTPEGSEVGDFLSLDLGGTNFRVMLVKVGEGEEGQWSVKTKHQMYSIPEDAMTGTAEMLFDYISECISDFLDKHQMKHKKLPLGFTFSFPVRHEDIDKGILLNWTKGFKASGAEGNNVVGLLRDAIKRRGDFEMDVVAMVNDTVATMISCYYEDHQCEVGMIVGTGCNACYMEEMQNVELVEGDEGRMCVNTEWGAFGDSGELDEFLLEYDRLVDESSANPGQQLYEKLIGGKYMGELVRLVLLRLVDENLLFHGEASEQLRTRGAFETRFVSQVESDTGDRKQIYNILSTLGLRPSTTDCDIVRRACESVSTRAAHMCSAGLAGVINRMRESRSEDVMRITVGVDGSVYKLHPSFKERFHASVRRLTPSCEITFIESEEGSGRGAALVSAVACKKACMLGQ
# T1 sequence (Q14397 whole entry, looked up): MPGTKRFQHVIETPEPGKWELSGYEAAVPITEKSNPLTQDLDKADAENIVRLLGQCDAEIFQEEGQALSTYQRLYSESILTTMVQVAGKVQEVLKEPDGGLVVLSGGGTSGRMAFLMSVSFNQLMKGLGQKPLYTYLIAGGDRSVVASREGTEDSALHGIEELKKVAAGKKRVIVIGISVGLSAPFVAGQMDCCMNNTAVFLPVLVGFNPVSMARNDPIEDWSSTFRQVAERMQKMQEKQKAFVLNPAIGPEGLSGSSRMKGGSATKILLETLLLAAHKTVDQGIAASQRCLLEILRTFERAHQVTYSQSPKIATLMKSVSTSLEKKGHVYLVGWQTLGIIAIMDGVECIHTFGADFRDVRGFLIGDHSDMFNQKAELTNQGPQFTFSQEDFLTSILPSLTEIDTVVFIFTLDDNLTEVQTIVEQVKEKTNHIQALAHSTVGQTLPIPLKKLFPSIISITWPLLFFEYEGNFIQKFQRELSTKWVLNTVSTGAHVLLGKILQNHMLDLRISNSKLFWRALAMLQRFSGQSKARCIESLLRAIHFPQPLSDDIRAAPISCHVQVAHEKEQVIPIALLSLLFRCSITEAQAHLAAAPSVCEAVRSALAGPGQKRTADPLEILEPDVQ
compound,measurement,setting,value
CCCN1CCC[C@@H]2Cc3[nH]ncc3C[C@H]21,Potency,[1],inactive
same,outcome,[2],inactive
same,outcome,[3],inactive
same,outcome,[4],inactive
same,outcome,[5],inactive
same,outcome,[6],inactive
same,outcome,[7],inactive
same,max response,[8],-4.72% (inactive) and 8.32% (inactive) and 17.4% (inactive)
Fc1ccc(C(OCCN2CCN(CCCc3ccccc3)CC2)c2ccc(F)cc2)cc1,outcome,[2],inactive
same,outcome,[3],inactive
same,outcome,[4],inactive
same,outcome,[5],inactive
same,outcome,[6],inactive
same,outcome,[7],inactive
same,"parasite growth, % of DMSO control",[9],5.99%
same,"parasite growth remaining, % of DMSO control (lower = more inhibition)",[10],9.78%
same,"parasite growth, % of control (lower = inhibition)",[11],10.9%
same,"growth, % of control",[12],86.1%
c1ccc2c(c1)Nc1ccccc1S2,Potency,[13],inactive
same,max response,[14],-25.7% (inactive) and -9.49% (inactive)
same,Potency,[8],22.4 µM (active) and 28.2 µM (active)
same,max response,[15],-11.4% (inactive) and -9% (inactive)
same,Potency,[16],inactive
C[C@H]1O[C@@H](O[C@H]2[C@@H](O)C[C@H](O[C@H]3[C@@H](O)C[C@H](O[C@H]4CC[C@@]5(C)[C@H](CC[C@@H]6[C@@H]5CC[C@]5(C)[C@@H](C7=CC(=O)OC7)CC[C@]65O)C4)O[C@@H]3C)O[C@@H]2C)C[C@H](O)[C@@H]1O,Potency,[13],inactive
same,max response,[8],-3.93% (inactive)
same,Potency,[15],56.2 nM (active)
NCC1(CC(=O)O)CCCCC1,Potency,[1],inactive
same,outcome,[2],inactive
same,outcome,[3],inactive
same,outcome,[4],inactive
same,outcome,[5],inactive
same,outcome,[6],inactive
same,outcome,[7],inactive
same,max response,[8],10.3% (inactive)
same,"parasite growth, % of DMSO control",[9],58.3%
same,"parasite growth remaining, % of DMSO control (lower = more inhibition)",[10],87.6%
same,"parasite growth, % of control (lower = inhibition)",[11],75.9%
same,"growth, % of control",[12],94.9%
Cc1cc2c(C(C)C)c(O)c(O)c(C=O)c2c(O)c1-c1c(C)cc2c(C(C)C)c(O)c(O)c(C=O)c2c1O,Potency,[1],19000 nM (active)
same,outcome,[4],inactive
same,Potency,[13],inactive
same,max response,[8],0.673% (inactive)
O=c1[nH]c2ccccc2n1CCCN1CCC(n2c(=O)[nH]c3cc(Cl)ccc32)CC1,Potency,[1],inactive
same,outcome,[2],inactive
same,outcome,[3],inactive
same,outcome,[4],inactive
same,outcome,[5],inactive
same,outcome,[6],inactive
same,outcome,[7],inactive
same,max response,[8],-7.84% (inactive) and 21.7% (inactive)
same,"parasite growth, % of DMSO control",[9],26.8%
same,"parasite growth remaining, % of DMSO control (lower = more inhibition)",[10],52.4%
same,"parasite growth, % of control (lower = inhibition)",[11],31.2%
same,"growth, % of control",[12],14%
CC(CCc1ccccc1)NC(C)C(O)c1ccc(O)cc1 (centres undefined),Potency,[1],inactive
same,outcome,[2],inactive
same,outcome,[3],inactive
same,outcome,[4],inactive
same,outcome,[5],inactive
same,outcome,[6],inactive
same,outcome,[7],inactive
same,max response,[8],2.74% (inactive) and 19.3% (inactive)
CN(C)CCC=C1c2ccccc2CCc2ccccc21,Potency,[13],inactive
same,max response,[14],-15% (inactive)
same,Potency,[8],1.26 µM (active)
Oc1cc(Cl)ccc1Oc1ccc(Cl)cc1Cl,Potency,[13],inactive
same,max response,[14],-9.95% (inactive)
same,remaining parasite growth % (stronger effect = lower value),[17],0.738%
same,"activity, percent of control",[18],2.03%
same,"remaining proliferation (% of control), lower = more inhibition",[19],1.17%
same,"parasite growth, % of DMSO control",[9],6.59%
same,"parasite growth remaining, % of DMSO control (lower = more inhibition)",[10],8.79%
same,"parasite growth, % of control (lower = inhibition)",[11],20.6%
same,"growth, % of control",[12],5.41%
